In PubChem BioAssay (EPA / NIEHS):
Where a structure was tested more than once in an assay, its records may differ in their call. The source made the active and inactive calls. Rule for the calls: active = hit-call score of the fitted dose curve at least 0.9, where 1 is the maximum; inactive = score below 0.9.

Experiment: CCTE_Shafer_MEA_acute_spike_number: CCTE's Neural Acute Assay for Total Number of Spikes, Shafer Lab (AID 2284008);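 for AC50: curve fitted for decrease in spike count so AC50 reflects inhibitors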
Protocol: CCTE_Shafer_MEA_acute assay is conducted using Axion Biosystems 48 well microelectrode array (MEA) plates and Maestro recording system. Each well of the MEA plate contains a grid of 16 microelectrodes embedded in the culture surface. Electrically active cells, such as neurons, can be cultured over the electrodes, and electrical activity in these cells can be recorded extracellularly. The spontaneous firing of neurons is captured from each electrode on a microsecond timescale providing both temporally and spatially precise data. […] The CCTE_Shafer_MEA_acute assay uses primary cultures of rat cortical neurons. As these cultures mature over time, neural networks develop functional activity and form cohesive networks in which electrical activity can be highly coordinated. Baseline 40-minute recordings are made on days post-plating 13 or 15, followed by a secondary 40-minute recording after chemical exposure.CCTE_Shafer_MEA_acute_spike_number is a component of the CCTE_Shafer_MEA_acute assay. It measures the total number of spikes (action potential firings) in a 40-minute recording in a microelectrode array (MEA) using Axion Biosystems Maestro 768 channel amplifier with the AxIS adaptive spike detector. The recordings before and after chemical treatment are used to calculate a percent change in the spike number in each well. Data from the assay component CCTE_Shafer_MEA_acute_spike_number was analyzed into 1 assay endpoint. This assay endpoint, CCTE_Shafer_MEA_acute_spike_number, was analyzed in the negative analysis fitting direction relative to DMSO as the negative control and baseline of activity. Using a type of functional reporter, gain or loss-of-signal activity can be used to understand electrical activity.
Spontaneous activity in the cortical cultures was recorded using an Axion Biosystems Maestro 768 channel amplifier and Axion Integrated Studios (AxIS) v1.8 (or later) software. The amplifier recorded from all channels simultaneously (gain = 1200 x; sampling rate = 12.5 kHz/channel): raw signals were filtered with a Butterworth band-pass filter (300-5000 Hz), which filters out slower local field potentials leaving only fast potentials, i.e., "spikes", arising from extracellular currents associated with action potentials (Pine 2006; Wheeler and Nam 2011). On-line spike detection of filtered signals was conducted with the AxIS adaptive spike detector, using a threshold of 8x the root mean squared (rms) noise on each channel. Any electrodes with rms noise levels greater than 5 uV were grounded (e.g., no data were recorded). Once grounded, an electrode was grounded for the duration of the experiment. All recordings were conducted at 37 C. Wells were deemed usable if on the day of the exposure >/= 10 electrodes were active (defined as >/= 5 spikes/min). On DIV 13 or 15, a minimum of three wells from one cortical culture preparation were treated with each compound (0.03-40 uM). Prior to recording baseline activity, each mwMEA plate was placed in the Maestro at 37 C and allowed to sit for 20 min while firing rates stabilized. Baseline activity (40 min) was recorded before the addition of each compound. An additional 40 min of spontaneous activity was recorded in the presence of each compound. Changes in network parameters relative to baseline were assessed following compound treatment.

Compound	AC50	outcome
Oc1ccc(C2(c3ccc(O)cc3)c3ccccc3-c3ccccc32)cc1	8.82 nM (active)	–
O=C(O)CNCP(=O)(O)O	–	inactive
[Cd+2].[Cl-].[Cl-]	–	inactive
Cc1ccc(OP(=O)(Oc2ccc(C)cc2)Oc2ccc(C)cc2)cc1 (tested in a mixture with another compound)	4200 nM (active)	–
CP(=O)(O)CCC(N)C(=O)O (stereo unspecified)	–	inactive
COc1ccc(CO)cc1	–	inactive
CC1(C)[C@@H](C=C(Cl)Cl)[C@@H]1C(=O)O[C@@H](C#N)c1ccc(F)c(Oc2ccccc2)c1	2960 nM (active)	–
O=c1c2ccccc2c(=O)c2c1cc(Cl)c1[nH]c3c([nH]c12)c(Cl)cc1c(=O)c2ccccc2c(=O)c13	–	inactive
CP(=O)(O)CC[C@H](N)C(=O)O	–	inactive
O=[N+]([O-])O	88.6 nM (active)	inactive
CC1(C)[C@H](C(=O)O[C@H](C#N)c2cccc(Oc3ccccc3)c2)[C@@H]1C=C(Br)Br	1620 nM (active)	–
CCCC[N+](CCCC)(CCCC)CCCC	4.44 nM (active)	–
CC1(C)[C@H](C=C(Cl)Cl)[C@@H]1C(=O)O[C@@H](C#N)c1cccc(Oc2ccccc2)c1	–	inactive
c1cc[n+]2c(c1)-c1cccc[n+]1CC2	–	inactive
C#CCN(C)[C@H](C)Cc1ccccc1	–	inactive
